Results taken from PubChem BioAssay (NCATS).
Several values for one entry are separate records, joined by “and”; a condition that tells them apart may be missing. Equal values may be shown once. Records with an inconclusive call do not appear. Where a call stands in place of a potency, no number is given. Some structures have more than one record in an assay (separate samples or runs), and their calls can disagree. Activity calls are given as the source filed them. Unless noted, calls come from the whole dose curve; as a rule, active = well fitted curve in the direction sought with a large enough effect; inconclusive = small, poorly fitted or top-dose-only effect, or another doubt; inactive = no such curve, though single readings can be large; an effect the other way counts as inactive or inconclusive.

Columns and labels:
[1] = target: Cytochrome P450 1A2 (Homo sapiens) (UniProt P05177); test: p450-cyp1a2 (AID 410; calls by dose curve; note: potency is the fitted concentration of half-maximal effect)
Summary of the method: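 Luminescent demethylation readout: Luciferin-ME (100uM, equal to Km) turned over by 20nM CYP1A2 for 60 min at room temperature after NADPH regeneration addition, following 10 min compound preincubation. Normalization used 57 uM furafylline as full inhibition.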

[2] = target: Glucocorticoid receptor (Homo sapiens) (UniProt P04150); test: GR-GFP Redistribution (AID 450;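 active = compounds whose dose series gives a full or clear partial fitted curve of increased nuclear translocation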; note: potency is the fitted concentration of half-maximal effect); conditions: U2OS GR-GFP nuclear translocation, laser cytometry, 2 h
[3] = target: Glucocorticoid receptor (Homo sapiens) (UniProt P04150); test: GR-EFC Redistribution (AID 451; calls by dose curve; note: potency is the fitted concentration of half-maximal effect); conditions: CHO-K1 GR-EFC translocation, beta-gal luminescence, 2 h
Summary of the method: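 Translocation of GR-ED fusion to nuclear EA restores b-gal, read by luminescence after 1 h room-temperature detection. Engineered CHO-K1 biosensor cells, 1,000/well, exposed 2 h at 37 C to titrations up to 46 uM final.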

[4] = target: Mitogen-activated protein kinase 10 (Mus musculus) (UniProt Q61831); test: JNK3 AlphaScreen Assay (AID 530; active = well fitted curve in either direction with a large enough effect, not every such curve was filed as active;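 note: kinase came from lysate of stimulated human HepG2 cells; signal reports phosphorylation of biotinylated GST-cJun 1-79 at Ser73 with 10 µM ATP; series mostly up to about 57 µM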)
Summary of the method: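 qHTS titrations with 15 min compound pre-incubation before adding ATP (10 uM final). Read-out: AlphaScreen of Ser73-phosphorylated biotin-GST-cJun using HepG2 lysate JNK3 activated by IL-1β and TNFα.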

[5] = target: 3',5'-cyclic-AMP phosphodiesterase 4B (Homo sapiens) (UniProt Q07343); test: qHTS Assay for Inhibitors of PDE-IV (AID 607; active = well fitted activation curve with a large enough effect in the main read-out, with a control signal flat, not every such curve was filed as active)
Summary of the method: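 The readout is membrane depolarisation from a cAMP-sensing CNG channel, detected with a potential dye at ex 535/em 590. Cells were HEK293-derived (endogenous PDE-IV) at 1000 cells/well, titrated up to 22.9 uM final.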

[6] = target: Ubiquitin carboxyl-terminal hydrolase 1 (Homo sapiens) (UniProt O94782); test: Inhibitors of USP1/UAF1: Pilot qHTS (AID 504865); note: nearly all actives have a fitted effect of over 35% in size; note: potency is the fitted concentration of half-maximal effect
Summary of the method: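 Kinetic fluorescence assay: 1nM USP1/UAF1, 15 min compound preincubation, then 150nM Ub-Rho; 480/540 nm.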

[7] = target: DNA dC->dU-editing enzyme APOBEC-3G (Homo sapiens) (UniProt Q9HC16); test: qHTS for inhibitors of Vif-A3G interactions: Validation (AID 588379); note: potency is the fitted concentration of half-maximal effect
Summary of the method: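 Yellow fluorescence (Ex 488, Em 500-530) of Vif-coexpressing HeLa A3G-eYFP cells, scanned by Acumen cytometer, reports blocked A3G degradation. Cells plated at 700/well overnight at 37 deg C before compound addition, then a further overnight compound incubation at 37 deg C.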

[8] = tested on: Zika virus NS2B-NS3 protease; test: Primary screen GU AMC qHTS for Zika virus inhibitors (AID 1347154); note: nearly all actives have a fitted effect of over 70% in size
Summary of the method: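 Fluorogenic AMC-substrate cleavage by noncovalent NS2B-NS3 protease complex (25 nM, pH 8.0 Tris buffer with Tween 20) followed for 15 minutes at room temperature (~20% conversion). Percent inhibition from ex340/em450 signal change, fitted by 4-parameter Hill equation.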

[9] = Primary qHTS for small molecule stabilizers of the endoplasmic reticulum resident proteome: Secreted ER Calcium Modulated Protein (SERCaMP) assay (AID 1508630)
Summary of the method: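 The SH-SY5Y reporter protocol was run at 3 concentrations up to 38.3 uM (primary) or 11 concentrations (follow-up): 16 h compound, 100 nM thapsigargin for 4 h, then extracellular luciferase luminescence.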

[10] = target: Cytochrome P450 2C9 (Homo sapiens) (UniProt P11712); test: qHTS Assay for Inhibitors and Substrates of Cytochrome P450 2C9 (AID 883); note: nearly all actives have a fitted effect of over 60% in size; note: potency is the fitted concentration of half-maximal effect
Summary of the method: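 Inhibition of CYP2C9 is scored as loss of luminescence, with 57uM sulphaphenazole defining 100% inhibition. Substrate Luciferin-H is used at 100uM, equal to its KM; enzyme at 10nM in 25mM KPO4, 60 min at 37C with NADPH regeneration.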

[11] = target: Cytochrome P450 3A4 (Homo sapiens) (UniProt P08684); test: qHTS Assay for Activators of Cytochrome P450 3A4 (AID 885); note: nearly all actives have a fitted effect of over 65% in size
Summary of the method: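 Activators are scored by enhanced luminescence from CYP3A4 conversion of luciferin-PPXE (25uM, equal to KM) to luciferin, after 60 min at RT with an NADPH-regenerating system.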

[12] = target: Cytochrome P450 2D6 (Homo sapiens) (UniProt P10635); test: qHTS Assay for Inhibitors and Substrates of Cytochrome P450 2D6 (AID 891); note: potency is the fitted concentration of half-maximal effect; nearly all actives have a fitted effect of over 60% in size
Summary of the method: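 Luminescent read-out of luciferin formed by 5 nM human CYP2D6 demethylating 30 uM Luciferin-ME EGE (Km level) over 60 min at room temperature after NADPH regeneration addition. Data normalized to full inhibition by 1.43 uM quinidine.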

[13] = target: Cytochrome P450 2C19 (Homo sapiens) (UniProt P33261); test: qHTS Assay for Inhibitors and Substrates of Cytochrome P450 2C19 (AID 899); note: nearly all actives have a fitted effect of over 60% in size; note: potency is the fitted concentration of half-maximal effect
Summary of the method: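 5nM enzyme + 10uM Luciferin-H EGE (=KM), 50mM KPO4; cpd pin-transferred, 10 min 37C; NADPH regen, 60 min 37C; stopped w/ luciferin detection reagent, 20 min; luminescence. Normalized to 57uM ketoconazole (AC100).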

[14] = target: Cytochrome P450 3A4 (Homo sapiens) (UniProt P08684); test: qHTS Assay for Inhibitors and Substrates of Cytochrome P450 3A4 (AID 884); note: potency is the fitted concentration of half-maximal effect; nearly all actives have a fitted effect of over 50% in size
Summary of the method: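 Luminescent readout of luciferin produced by CYP3A4 (20 nM) dealkylation of Luciferin-PPXE, 25 uM (its KM). NADPH-driven reaction ran 60 min at RT after 10 min compound preincubation; data scaled to 57 uM ketoconazole as 100% inhibition.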

Ubiquitin carboxyl-terminal hydrolase 1 (Homo sapiens), sequence (O94782 whole entry, looked up): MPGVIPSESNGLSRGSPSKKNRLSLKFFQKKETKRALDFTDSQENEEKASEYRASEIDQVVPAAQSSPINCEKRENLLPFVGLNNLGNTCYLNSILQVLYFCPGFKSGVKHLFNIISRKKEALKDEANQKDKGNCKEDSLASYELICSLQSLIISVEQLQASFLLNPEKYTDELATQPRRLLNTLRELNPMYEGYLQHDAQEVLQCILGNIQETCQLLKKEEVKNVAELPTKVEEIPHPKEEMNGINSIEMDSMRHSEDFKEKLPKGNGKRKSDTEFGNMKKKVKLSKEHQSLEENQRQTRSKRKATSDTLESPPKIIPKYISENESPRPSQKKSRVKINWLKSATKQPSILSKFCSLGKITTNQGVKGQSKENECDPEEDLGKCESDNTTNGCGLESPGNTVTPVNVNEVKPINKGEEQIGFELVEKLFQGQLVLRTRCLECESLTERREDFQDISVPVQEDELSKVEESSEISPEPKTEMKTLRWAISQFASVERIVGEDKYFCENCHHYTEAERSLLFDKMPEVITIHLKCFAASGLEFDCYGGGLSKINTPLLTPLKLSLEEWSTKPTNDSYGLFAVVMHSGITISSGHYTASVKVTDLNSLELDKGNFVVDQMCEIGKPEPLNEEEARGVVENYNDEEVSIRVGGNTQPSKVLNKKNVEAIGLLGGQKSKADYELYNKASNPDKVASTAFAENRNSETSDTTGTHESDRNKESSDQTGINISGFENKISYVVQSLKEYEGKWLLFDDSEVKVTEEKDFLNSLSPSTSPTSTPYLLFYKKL
Glucocorticoid receptor (Homo sapiens), sequence (P04150 whole entry, looked up, the tested form may be a part): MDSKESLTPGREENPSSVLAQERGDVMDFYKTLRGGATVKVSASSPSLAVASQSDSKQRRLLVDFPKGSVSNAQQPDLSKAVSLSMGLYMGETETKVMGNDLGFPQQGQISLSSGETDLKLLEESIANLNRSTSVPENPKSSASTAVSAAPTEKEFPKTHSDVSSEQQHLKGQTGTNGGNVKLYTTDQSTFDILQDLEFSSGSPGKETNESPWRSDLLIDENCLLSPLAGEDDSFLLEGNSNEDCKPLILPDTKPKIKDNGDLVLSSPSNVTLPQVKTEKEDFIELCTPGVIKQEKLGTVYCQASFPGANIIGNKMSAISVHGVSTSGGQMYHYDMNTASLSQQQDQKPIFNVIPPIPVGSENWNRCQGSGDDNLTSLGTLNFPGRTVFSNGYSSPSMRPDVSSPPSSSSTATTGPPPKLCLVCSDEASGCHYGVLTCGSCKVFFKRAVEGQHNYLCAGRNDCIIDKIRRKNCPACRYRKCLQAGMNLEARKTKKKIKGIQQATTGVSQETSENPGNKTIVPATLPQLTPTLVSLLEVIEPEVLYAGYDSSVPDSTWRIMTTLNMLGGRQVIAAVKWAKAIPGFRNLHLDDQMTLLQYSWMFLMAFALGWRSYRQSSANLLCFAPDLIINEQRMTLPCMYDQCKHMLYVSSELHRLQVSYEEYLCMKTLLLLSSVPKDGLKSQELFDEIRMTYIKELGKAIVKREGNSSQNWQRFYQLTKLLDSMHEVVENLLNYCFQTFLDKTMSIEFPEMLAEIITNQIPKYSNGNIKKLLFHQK
DNA dC->dU-editing enzyme APOBEC-3G (Homo sapiens), sequence (Q9HC16 whole entry, looked up): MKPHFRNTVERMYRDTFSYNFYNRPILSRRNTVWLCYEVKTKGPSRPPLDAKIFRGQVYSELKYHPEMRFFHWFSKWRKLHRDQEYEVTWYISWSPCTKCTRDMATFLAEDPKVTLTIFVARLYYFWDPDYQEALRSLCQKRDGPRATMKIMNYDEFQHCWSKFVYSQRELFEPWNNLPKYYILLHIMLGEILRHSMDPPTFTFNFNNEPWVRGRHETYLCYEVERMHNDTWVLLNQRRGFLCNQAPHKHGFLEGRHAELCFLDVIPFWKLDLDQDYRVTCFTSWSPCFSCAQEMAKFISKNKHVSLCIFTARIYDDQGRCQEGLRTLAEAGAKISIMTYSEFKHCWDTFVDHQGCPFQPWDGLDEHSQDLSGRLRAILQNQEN
Cytochrome P450 1A2 (Homo sapiens), sequence (P05177 whole entry, looked up): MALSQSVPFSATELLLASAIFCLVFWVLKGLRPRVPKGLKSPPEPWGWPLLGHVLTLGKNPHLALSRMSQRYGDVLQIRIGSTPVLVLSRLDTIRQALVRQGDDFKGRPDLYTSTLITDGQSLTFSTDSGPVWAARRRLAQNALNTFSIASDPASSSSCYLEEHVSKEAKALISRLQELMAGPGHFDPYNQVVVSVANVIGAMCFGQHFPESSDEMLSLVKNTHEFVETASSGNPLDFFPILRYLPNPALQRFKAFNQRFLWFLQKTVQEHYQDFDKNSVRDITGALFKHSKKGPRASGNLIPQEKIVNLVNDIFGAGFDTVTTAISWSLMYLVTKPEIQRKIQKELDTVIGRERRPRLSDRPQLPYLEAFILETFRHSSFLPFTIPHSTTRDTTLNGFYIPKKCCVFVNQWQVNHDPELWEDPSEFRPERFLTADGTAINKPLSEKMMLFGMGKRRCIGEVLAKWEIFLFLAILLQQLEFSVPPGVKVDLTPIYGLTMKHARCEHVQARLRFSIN
3',5'-cyclic-AMP phosphodiesterase 4B (Homo sapiens), sequence (Q07343 whole entry, looked up): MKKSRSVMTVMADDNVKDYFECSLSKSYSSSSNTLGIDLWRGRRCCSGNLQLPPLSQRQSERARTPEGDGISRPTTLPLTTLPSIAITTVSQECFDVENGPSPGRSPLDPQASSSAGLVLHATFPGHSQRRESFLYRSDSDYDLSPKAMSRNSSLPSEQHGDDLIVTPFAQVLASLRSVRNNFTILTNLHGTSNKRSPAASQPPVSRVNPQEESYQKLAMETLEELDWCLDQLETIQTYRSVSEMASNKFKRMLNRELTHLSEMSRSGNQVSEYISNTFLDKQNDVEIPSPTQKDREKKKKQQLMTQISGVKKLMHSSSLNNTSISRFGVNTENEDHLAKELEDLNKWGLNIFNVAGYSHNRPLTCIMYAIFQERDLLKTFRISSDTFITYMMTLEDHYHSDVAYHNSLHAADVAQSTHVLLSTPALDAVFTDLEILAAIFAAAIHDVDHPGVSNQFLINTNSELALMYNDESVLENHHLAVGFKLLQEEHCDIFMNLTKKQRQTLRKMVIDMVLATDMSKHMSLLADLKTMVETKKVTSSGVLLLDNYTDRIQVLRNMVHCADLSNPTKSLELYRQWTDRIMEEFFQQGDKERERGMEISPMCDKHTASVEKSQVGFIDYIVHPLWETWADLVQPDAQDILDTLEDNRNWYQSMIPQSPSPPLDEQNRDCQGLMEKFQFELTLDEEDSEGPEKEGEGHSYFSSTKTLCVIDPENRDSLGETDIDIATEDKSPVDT
Cytochrome P450 3A4 (Homo sapiens), sequence (P08684 whole entry, looked up): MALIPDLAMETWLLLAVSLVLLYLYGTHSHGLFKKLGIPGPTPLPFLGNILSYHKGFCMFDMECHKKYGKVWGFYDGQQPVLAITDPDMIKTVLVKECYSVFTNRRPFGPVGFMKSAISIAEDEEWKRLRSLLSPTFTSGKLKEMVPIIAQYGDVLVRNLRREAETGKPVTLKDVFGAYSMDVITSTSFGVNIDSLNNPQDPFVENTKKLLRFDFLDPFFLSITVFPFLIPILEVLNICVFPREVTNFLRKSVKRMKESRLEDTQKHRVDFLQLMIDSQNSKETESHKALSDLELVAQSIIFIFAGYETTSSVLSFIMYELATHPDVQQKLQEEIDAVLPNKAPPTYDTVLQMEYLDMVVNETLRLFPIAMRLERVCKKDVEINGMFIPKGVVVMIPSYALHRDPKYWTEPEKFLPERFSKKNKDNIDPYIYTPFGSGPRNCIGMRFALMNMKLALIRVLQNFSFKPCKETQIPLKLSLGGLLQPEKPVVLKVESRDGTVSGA
Cytochrome P450 2D6 (Homo sapiens), sequence (P10635 whole entry, looked up): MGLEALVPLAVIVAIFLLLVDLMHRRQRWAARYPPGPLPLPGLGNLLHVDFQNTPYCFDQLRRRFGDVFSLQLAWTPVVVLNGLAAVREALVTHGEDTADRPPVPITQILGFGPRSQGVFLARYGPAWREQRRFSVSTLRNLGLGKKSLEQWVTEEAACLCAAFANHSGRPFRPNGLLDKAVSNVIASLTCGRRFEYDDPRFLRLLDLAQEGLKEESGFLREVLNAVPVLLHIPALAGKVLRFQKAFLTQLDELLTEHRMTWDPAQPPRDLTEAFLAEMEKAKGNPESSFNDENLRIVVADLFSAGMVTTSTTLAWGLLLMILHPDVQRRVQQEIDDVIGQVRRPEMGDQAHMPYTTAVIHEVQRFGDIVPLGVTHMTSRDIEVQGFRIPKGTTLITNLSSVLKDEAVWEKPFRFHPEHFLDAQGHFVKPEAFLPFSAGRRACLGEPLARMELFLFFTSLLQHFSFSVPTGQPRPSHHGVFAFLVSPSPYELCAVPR
Cytochrome P450 2C19 (Homo sapiens), sequence (P33261 whole entry, looked up): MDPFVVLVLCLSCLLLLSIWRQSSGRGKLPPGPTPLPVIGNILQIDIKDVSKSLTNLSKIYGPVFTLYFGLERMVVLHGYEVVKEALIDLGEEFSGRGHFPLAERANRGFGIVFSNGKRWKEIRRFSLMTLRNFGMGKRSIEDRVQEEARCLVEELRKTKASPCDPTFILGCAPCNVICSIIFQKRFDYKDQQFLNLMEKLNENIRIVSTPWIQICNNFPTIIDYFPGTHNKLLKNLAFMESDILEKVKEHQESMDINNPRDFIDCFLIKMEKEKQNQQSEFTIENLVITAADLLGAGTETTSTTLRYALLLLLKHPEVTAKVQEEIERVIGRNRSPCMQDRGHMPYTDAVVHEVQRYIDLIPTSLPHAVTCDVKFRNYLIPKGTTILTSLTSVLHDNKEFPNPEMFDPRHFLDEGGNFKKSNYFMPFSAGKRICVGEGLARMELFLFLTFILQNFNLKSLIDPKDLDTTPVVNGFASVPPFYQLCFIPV

Compound	Potency [1]	Potency [2]	Potency [3]	Potency [4]	Potency [5]	Potency [6]	Potency [7]	Potency [8]	Potency [9]	Potency [10]	Potency [11]	Potency [12]	Potency [13]	Potency [14]
COC(=O)Nc1ccc2[nH]cc(CCNC(C)=O)c2c1	0.316 µM (active)	> 46 µM (inactive)	> 46 µM (inactive)	inactive	inactive	inactive	inactive	inactive	inactive	–	–	–	–	–
O=C(N/N=C\c1ccccc1O)c1ccccc1O	0.794 µM (active)	> 46 µM (inactive)	> 46 µM (inactive)	–	inactive	inactive	–	inactive	inactive	inactive	inactive	7.94 µM (active)	inactive	–
CCCCCCCCCCCCCCC[C@@H](O)[C@@H](N)CO	25.1 µM (active)	> 46 µM (inactive)	> 46 µM (inactive)	inactive	inactive	31.6 µM (active)	inactive	inactive	inactive	–	–	7.94 µM (active)	–	–
C[N+]1(C)CCc2cc3c(cc2[C@@H]1[C@@H]1C(=O)Oc2c1ccc1c2OCO1)OCO3	inactive and 1.26 µM (active)	> 46 µM (inactive)	> 46 µM (inactive)	inactive	inactive	–	inactive	inactive	inactive	–	inactive	–	–	–
COC(=O)/C=C\c1cc(O)ccc1O	3.98 µM (active)	> 46 µM (inactive)	> 46 µM (inactive)	inactive	inactive	inactive	18.8 µM (active)	inactive	inactive	7.94 µM (active)	–	–	–	–
C[C@](O)(C(=O)Nc1ccc(S(=O)(=O)c2ccccc2)cc1)C(F)(F)F	39.8 µM (active)	> 46 µM (inactive)	> 46 µM (inactive)	inactive	–	inactive	inactive	inactive	inactive	–	inactive	–	–	–
COc1cc(COc2cc(N)c(Cl)cc2C(=O)CCC2CCN(CCNS(C)(=O)=O)CC2)cc(OC)c1	inactive	> 46 µM (inactive)	> 46 µM (inactive)	inactive	–	–	inactive	inactive	inactive	–	inactive	0.794 µM (active)	–	2 µM (active)
c1ccc(N2CCN(CCCOc3ccc4c(c3)OCO4)CC2)cc1	12.6 µM (active)	> 46 µM (inactive)	> 46 µM (inactive)	inactive	–	inactive	inactive	inactive	inactive	–	inactive	0.126 µM (active)	5.01 µM (active)	3.16 µM (active)
CCCCCCN(CCCCCC)C(=O)Cc1c(-c2ccc(Cl)cc2)[nH]c2ccc(Cl)cc12	31.6 µM (active)	> 46 µM (inactive)	> 46 µM (inactive)	inactive	inactive	inactive	inactive	inactive	inactive	–	inactive	–	–	–
